# Key:
# NKX3-2 [1] = biological target: NKX3-2 (Homo sapiens, UniProt P78367 192-278, P234S); test: PBM; 200 nM protein, PBS; settings: dsDNA, one strand shown
# NKX3-2 [2] = biological target: NKX3-2 (Homo sapiens, UniProt P78367 192-278); test: PBM; 200 nM protein, PBS; settings: dsDNA, one strand shown
# NKX3-2 (Homo sapiens, UniProt P78367 192-278), sequence (P78367 192-278): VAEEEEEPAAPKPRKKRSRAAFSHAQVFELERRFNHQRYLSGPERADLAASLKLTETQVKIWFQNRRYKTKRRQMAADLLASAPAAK
# NKX3-2 (Homo sapiens, UniProt P78367 192-278, P234S), sequence (P78367 192-278 P234S): as the sequence (P78367 192-278) above, with P43S counted along it
Sequence,binding signal (NKX3-2 [1]),binding signal (NKX3-2 [2])
ACGGGACG,"10.4 upbm affinity estimate (log intensity, higher = more binding, comparable within an allelic series)","10.4 upbm affinity estimate (log intensity, higher = more binding, comparable within an allelic series)"
AAGTGGGA,"12.6 upbm affinity estimate (log intensity, higher = more binding, comparable within an allelic series)","12.6 upbm affinity estimate (log intensity, higher = more binding, comparable within an allelic series)"
TCTGGGCA,"10.6 upbm affinity estimate (log intensity, higher = more binding, comparable within an allelic series)","10.6 upbm affinity estimate (log intensity, higher = more binding, comparable within an allelic series)"
GCCCGGCC,"10.3 upbm affinity estimate (log intensity, higher = more binding, comparable within an allelic series)","10.2 upbm affinity estimate (log intensity, higher = more binding, comparable within an allelic series)"
CCGCGGCA,"10.5 upbm affinity estimate (log intensity, higher = more binding, comparable within an allelic series)","10.5 upbm affinity estimate (log intensity, higher = more binding, comparable within an allelic series)"
GCCGAGCC,"10.8 upbm affinity estimate (log intensity, higher = more binding, comparable within an allelic series)","10.7 upbm affinity estimate (log intensity, higher = more binding, comparable within an allelic series)"
CGCCAGCC,"10.7 upbm affinity estimate (log intensity, higher = more binding, comparable within an allelic series)","10.6 upbm affinity estimate (log intensity, higher = more binding, comparable within an allelic series)"
CAGGTAGC,"10.7 upbm affinity estimate (log intensity, higher = more binding, comparable within an allelic series)","10.7 upbm affinity estimate (log intensity, higher = more binding, comparable within an allelic series)"
TAAGAACA,"11.4 upbm affinity estimate (log intensity, higher = more binding, comparable within an allelic series)","11.5 upbm affinity estimate (log intensity, higher = more binding, comparable within an allelic series)"
CCTCTTAC,"12.1 upbm affinity estimate (log intensity, higher = more binding, comparable within an allelic series)","12.2 upbm affinity estimate (log intensity, higher = more binding, comparable within an allelic series)"
AGTGGAGA,"11.7 upbm affinity estimate (log intensity, higher = more binding, comparable within an allelic series)","11.7 upbm affinity estimate (log intensity, higher = more binding, comparable within an allelic series)"
CGCTGCGA,"10.5 upbm affinity estimate (log intensity, higher = more binding, comparable within an allelic series)","10.5 upbm affinity estimate (log intensity, higher = more binding, comparable within an allelic series)"
CGGTTACC,"10.6 upbm affinity estimate (log intensity, higher = more binding, comparable within an allelic series)","10.5 upbm affinity estimate (log intensity, higher = more binding, comparable within an allelic series)"
AGCCTGGA,"10.6 upbm affinity estimate (log intensity, higher = more binding, comparable within an allelic series)","10.6 upbm affinity estimate (log intensity, higher = more binding, comparable within an allelic series)"
CCAGGCAA,"10.7 upbm affinity estimate (log intensity, higher = more binding, comparable within an allelic series)","10.6 upbm affinity estimate (log intensity, higher = more binding, comparable within an allelic series)"
CAAAGAGG,"11.9 upbm affinity estimate (log intensity, higher = more binding, comparable within an allelic series)","12 upbm affinity estimate (log intensity, higher = more binding, comparable within an allelic series)"
CCTAAGTA,"12.1 upbm affinity estimate (log intensity, higher = more binding, comparable within an allelic series)","12.1 upbm affinity estimate (log intensity, higher = more binding, comparable within an allelic series)"

Sequence,binding signal (NKX3-2 [1]),binding signal (NKX3-2 [2])
ACCAAGAG,"11.7 upbm affinity estimate (log intensity, higher = more binding, comparable within an allelic series)","11.8 upbm affinity estimate (log intensity, higher = more binding, comparable within an allelic series)"
GGCTCCCC,"10.6 upbm affinity estimate (log intensity, higher = more binding, comparable within an allelic series)","10.6 upbm affinity estimate (log intensity, higher = more binding, comparable within an allelic series)"
ATCCCGCC,"10.7 upbm affinity estimate (log intensity, higher = more binding, comparable within an allelic series)","10.7 upbm affinity estimate (log intensity, higher = more binding, comparable within an allelic series)"
CAAGGGTC,"11.7 upbm affinity estimate (log intensity, higher = more binding, comparable within an allelic series)","11.8 upbm affinity estimate (log intensity, higher = more binding, comparable within an allelic series)"
CCCGAATC,"10.4 upbm affinity estimate (log intensity, higher = more binding, comparable within an allelic series)","10.4 upbm affinity estimate (log intensity, higher = more binding, comparable within an allelic series)"
GAGTGCAC,"12.2 upbm affinity estimate (log intensity, higher = more binding, comparable within an allelic series)","12.4 upbm affinity estimate (log intensity, higher = more binding, comparable within an allelic series)"
CGCGGTAC,"10.8 upbm affinity estimate (log intensity, higher = more binding, comparable within an allelic series)","10.8 upbm affinity estimate (log intensity, higher = more binding, comparable within an allelic series)"
ACGGTGTC,"10.6 upbm affinity estimate (log intensity, higher = more binding, comparable within an allelic series)","10.6 upbm affinity estimate (log intensity, higher = more binding, comparable within an allelic series)"
CGACCTAG,"10.6 upbm affinity estimate (log intensity, higher = more binding, comparable within an allelic series)","10.6 upbm affinity estimate (log intensity, higher = more binding, comparable within an allelic series)"
AAAGTGGA,"12.6 upbm affinity estimate (log intensity, higher = more binding, comparable within an allelic series)","12.6 upbm affinity estimate (log intensity, higher = more binding, comparable within an allelic series)"
CTAAAGGC,"10.5 upbm affinity estimate (log intensity, higher = more binding, comparable within an allelic series)","10.6 upbm affinity estimate (log intensity, higher = more binding, comparable within an allelic series)"
AGGAAAAA,"10.5 upbm affinity estimate (log intensity, higher = more binding, comparable within an allelic series)","10.6 upbm affinity estimate (log intensity, higher = more binding, comparable within an allelic series)"
GAGACCGC,"10.7 upbm affinity estimate (log intensity, higher = more binding, comparable within an allelic series)","10.7 upbm affinity estimate (log intensity, higher = more binding, comparable within an allelic series)"
AACGCCGG,"10.6 upbm affinity estimate (log intensity, higher = more binding, comparable within an allelic series)","10.6 upbm affinity estimate (log intensity, higher = more binding, comparable within an allelic series)"
AGAAGAGG,"11.6 upbm affinity estimate (log intensity, higher = more binding, comparable within an allelic series)","11.7 upbm affinity estimate (log intensity, higher = more binding, comparable within an allelic series)"
CGCGGCCG,"10.2 upbm affinity estimate (log intensity, higher = more binding, comparable within an allelic series)","10.2 upbm affinity estimate (log intensity, higher = more binding, comparable within an allelic series)"

# Reference: paper PMC11006913
